# Measurements reported in the supplement of paper PMC8728848.
# This excerpt belongs to a sample that is enriched for the strongest signals.
# B1: FBG4 (Homo sapiens), Q96EF6 (protein)
# chain: MGARLSRRRLPADPSLALDALPPELLVQVLSHVPPRSLVTRCRPVCRAWRDIVDGPTVWLLQLARDRSAEGRALYAVAQRCLPSNEDKEEFPLCALARYCLRAPFGRNLIFNSCGEQGFRGWEVEHGGNGWAIEKNLTPVPGAPSQTCFVTSFEWCSKRQLVDLVMEGVWQELLDSAQIEICVADWWGARENCGCVYQLRVRLLDVYEKEVVKFSASPDPVLQWTERGCRQVSHVFTNFGKGIRYVSFEQYGRDVSSWVGHYGALVTHSSVRVRIRLS
# Key:
# Assay in all cases: glycan array binding signal (z-score within array); higher = stronger binding
# Conditions in all cases: glycan notation: IUPAC condensed, linker removed
# Fuc(a1-2)Gal(b1-4)GlcNAc = target: Fuc(a1-2)Gal(b1-4)GlcNAc
# In short: (§1)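 Glycan array data were curated from 3228 arrays in the Consortium for Functional Glycomics database and kept only where the protein sequence was available. Glycan names were converted to IUPAC-condensed notation, and columns mapping to the same glycan were averaged. The binding signal is a within-array Z-score, averaged across arrays of the same protein sequence at different concentrations or buffers and across linkers. Negative Z-scores can be read as non-binding.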
# [1] = target: Fuc(a1-2)Gal6S(b1-4)GlcNAc
# In short: as §1
# [2] = target: Fuc(a1-3)[Gal3S(b1-4)]Glc
# In short: as §1
# Gal(a1-3)Gal(b1-3)Glc = target: Gal(a1-3)Gal(b1-3)Glc
# In short: as §1
# Gal(a1-4)GlcNAc = target: Gal(a1-4)GlcNAc
# In short: as §1
# Gal(a1-6)Glc = target: Gal(a1-6)Glc
# In short: as §1
# Gal(b1-3)Gal = target: Gal(b1-3)Gal
# In short: as §1
# [3] = target: Gal(b1-3)GalNAc(b1-3)Gal(b1-4)GlcNAc
# In short: as §1
# [4] = target: Gal(b1-4)GlcNAc(b1-2)Man(a1-3)[Gal(b1-4)GlcNAc(b1-2)Man(a1-6)]Man(b1-4)GlcNAc(b1-4)GlcNAc
# In short: as §1
# Gal3S(b1-4)Glc6S = target: Gal3S(b1-4)Glc6S
# In short: as §1
# Gal3S(b1-4)GlcNAc = target: Gal3S(b1-4)GlcNAc
# In short: as §1
# Gal3S(b1-4)GlcNAc6S = target: Gal3S(b1-4)GlcNAc6S
# In short: as §1
# Gal3S6S(b1-4)GlcNAc6S = target: Gal3S6S(b1-4)GlcNAc6S
# In short: as §1
# Gal6S(b1-4)Glc6S = target: Gal6S(b1-4)Glc6S
# In short: as §1
# [5] = target: GalNAc(b1-3)Gal(a1-4)Gal(b1-4)GlcNAc
# In short: as §1
# Glc(b1-4)Glc = target: Glc(b1-4)Glc
# In short: as §1
# [6] = target: GlcNAc(b1-4)GlcNAc(b1-4)GlcNAc(b1-4)GlcNAc(b1-4)GlcNAc(b1-4)GlcNAc
# In short: as §1
# [7] = target: Man(a1-3)[Man(a1-6)]Man(b1-4)GlcNAc(b1-4)GlcNAc
# In short: as §1
# Man(b1-4)GlcNAc = target: Man(b1-4)GlcNAc
# In short: as §1
# [8] = target: Neu5Ac(a2-3)Gal(b1-3)GalNAc
# In short: as §1
# [9] = target: Neu5Ac(a2-3)Gal(b1-4)GlcNAc(b1-3)Gal(b1-4)GlcNAc
# In short: as §1
# [10] = target: Neu5Ac(a2-3)Gal(b1-4)GlcNAc(b1-6)[Gal(b1-3)]GalNAc
# In short: as §1
# [11] = target: Neu5Ac(a2-3)Gal(b1-4)GlcNAc6S
# In short: as §1
# [12] = target: Neu5Ac(a2-3)Gal(b1-4)[Fuc(a1-3)]GlcNAc(b1-3)Gal
# In short: as §1
# [13] = target: Neu5Ac(a2-8)Neu5Ac(a2-3)Gal(b1-4)Glc
# In short: as §1
# [14] = target: Neu5Ac(a2-8)Neu5Ac(a2-3)[GalNAc(b1-4)]Gal(b1-4)Glc
# In short: as §1
# [15] = target: Neu5Gc(a2-3)Gal(b1-3)GlcNAc
# In short: as §1
binder,measurement,setting,value
B1,glycan array binding signal (z-score),Fuc(a1-2)Gal(b1-4)GlcNAc,-0.263
same,glycan array binding signal (z-score),[1],-0.475
same,glycan array binding signal (z-score),[2],-0.408
same,glycan array binding signal (z-score),Gal(a1-3)Gal(b1-3)Glc,-0.259
same,glycan array binding signal (z-score),Gal(a1-4)GlcNAc,-0.495
same,glycan array binding signal (z-score),Gal(a1-6)Glc,1.59
same,glycan array binding signal (z-score),Gal(b1-3)Gal,-0.536
same,glycan array binding signal (z-score),[3],-0.307
same,glycan array binding signal (z-score),[4],0.176
same,glycan array binding signal (z-score),Gal3S(b1-4)Glc6S,2.36
same,glycan array binding signal (z-score),Gal3S(b1-4)GlcNAc,0.201
same,glycan array binding signal (z-score),Gal3S(b1-4)GlcNAc6S,2.01
same,glycan array binding signal (z-score),Gal3S6S(b1-4)GlcNAc6S,6.42
same,glycan array binding signal (z-score),Gal6S(b1-4)Glc6S,3.24
same,glycan array binding signal (z-score),[5],-0.171
same,glycan array binding signal (z-score),Glc(b1-4)Glc,0.332
same,glycan array binding signal (z-score),[6],1.31
same,glycan array binding signal (z-score),[7],0.275
same,glycan array binding signal (z-score),Man(b1-4)GlcNAc,-0.448
same,glycan array binding signal (z-score),[8],-0.559
same,glycan array binding signal (z-score),[9],-0.49
same,glycan array binding signal (z-score),[10],-0.301
same,glycan array binding signal (z-score),[11],0.103
same,glycan array binding signal (z-score),[12],-0.522
same,glycan array binding signal (z-score),[13],-0.41
same,glycan array binding signal (z-score),[14],-0.266
same,glycan array binding signal (z-score),[15],-0.432
